Rab9 prom act: activators of Rab9 promoter. actives 2.8% (n = 320,000). Potency, µM (doses to about 9.22 µM), inactives show at the highest dose activation, negative = inhibition, most hits filed as activators. Huh7 Rab9 promoter-luciferase reporter, luminescence, 24 h; note: % of control where 0% means no effect; nearly all actives have a fitted effect of over 60% in size
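Luminescence from Amplite-detected luciferase (10 minutes, ambient) reports Rab9 promoter activation. Before that, stable Rab9-luciferase Huh7 cells (1500/well, reduced-serum OP-MEM I plus 10% FBS) were exposed to compound for 24 hours at 37C.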
NPC1 promoter act: NPC1 promoter activation; Huh7 NPC1 promoter luciferase reporter, 24 h; Potency, µM (doses to about 9.22 µM), for the others: at the highest dose activation, usual class: activators; actives 2.4% (n = 320,000); note: % of control where 0% means no effect; nearly all actives have a fitted effect of over 60% in size
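Stable NPC1-promoter luciferase Huh7 line; cpd (DMSO) 24 h, 37 °C, 5% CO2; Amplite luciferase reagent 10 min RT; luminescence readout. qHTS format.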
SMN2 splice up: increases expression of the SMN2 splice variant | AID 1458 | Potency, µM (highest dose often 46.1 µM), for inactives: top-dose activity change, positive = activation, most hits filed as activators | HEK293 SMN2-luciferase splicing reporter, luminescence, 30-36 h | actives 2.8% (n = 210,000); note: % of control where 0% means no effect; nearly all actives have a fitted effect of over 55% in size
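HEK293 cells carry an SMN2 minigene-luciferase reporter in which exon 7 inclusion puts luciferase in frame. Cells were seeded at 2000 cells/well, attached for 10-12 hours, then exposed to compounds for 30-36 hours at 37C before ONE-Glo luminescence.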
ELG1 genotoxic: genotoxicity induction in ELG1-luciferase HEK293T cells; Potency, µM (highest dose often 46 µM), without a hit: at the highest dose activity change, positive = activation, usual class: activators; HEK293T ELG1-luciferase reporter, luminescence, 16 h; actives 1.3% (n = 330,000); note: % of control where 0% means no effect; nearly all actives have a fitted effect of over 60% in size
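Genotoxic stress is detected as increased luminescence from luciferase-tagged ELG1 in HEK293T cells, measured with ONE-Glo after a 16 hr treatment at 37 °C.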
FLuc counter: counter-screen for miR-21 project: firefly luciferase inhibitors or activators; actives 6.9% (n = 360,000); Potency, µM (titrated, usually from 57.5 µM), without a hit: at the top dose activity change, negative = inhibition, most hits filed as inhibitors; purified FLuc, Km substrates, luminescence inhibition;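 note: plate controls were vehicle for no effect and reference inhibitor for full effect; nearly all actives have a fitted effect of over 55% in size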
Target sequence (P08659 whole entry, looked up): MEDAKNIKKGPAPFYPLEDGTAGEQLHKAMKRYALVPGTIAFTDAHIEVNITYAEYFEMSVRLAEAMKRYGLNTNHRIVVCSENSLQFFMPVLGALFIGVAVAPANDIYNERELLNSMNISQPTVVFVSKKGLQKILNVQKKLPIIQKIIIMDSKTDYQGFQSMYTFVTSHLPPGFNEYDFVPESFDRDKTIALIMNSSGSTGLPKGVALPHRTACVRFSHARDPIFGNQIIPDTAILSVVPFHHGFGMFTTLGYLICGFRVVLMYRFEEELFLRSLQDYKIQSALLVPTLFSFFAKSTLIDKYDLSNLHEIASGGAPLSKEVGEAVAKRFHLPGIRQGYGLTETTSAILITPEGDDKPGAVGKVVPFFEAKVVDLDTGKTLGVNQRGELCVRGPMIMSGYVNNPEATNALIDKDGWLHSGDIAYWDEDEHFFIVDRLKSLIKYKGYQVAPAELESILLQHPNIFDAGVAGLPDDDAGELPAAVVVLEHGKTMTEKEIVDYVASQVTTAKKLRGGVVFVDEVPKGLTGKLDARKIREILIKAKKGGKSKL
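Biochemical qHTS of compounds, final roughly 60 µM downward over six points, against 10 nM purified firefly luciferase using Km concentrations of substrates (10 uM D-luciferin, 10 uM ATP) in Tris acetate pH 7.5 buffer; luminescence output.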
Starred values were filed as active, the others as inactive; ? = inconclusive; . = no result shown; [ ] = dose if it differs, or a comment. In the library only some 7.4% were active in any assay of this set; here they are far more common. Calls come from the whole dose curve; as a rule, active = well fitted curve in the direction sought with a large enough effect; inconclusive = small, poorly fitted or top-dose-only effect, or another doubt; inactive = no such curve, though single readings can be large; an effect the other way counts as inactive or inconclusive. Potency is the fitted concentration of half-maximal effect.

SMILES	Rab9 prom act	NPC1 promoter act	SMN2 splice up	ELG1 genotoxic	FLuc counter
Cc1ccc(SCC(=O)N2CCc3ccccc32)cc1	?	19%	?	?	9.5µM*
Cc1cc(N2CCN(C(=O)c3ccco3)CC2)c2ccccc2n1	-3%	-3%	.	-2%	5%
CC(C)(C)C(=O)Nc1ccc(-c2nc3ccccc3c(=O)o2)cc1	21%	15%	.	6%	0.11µM*
COc1ccc(NC(=O)C(=O)Nc2cccc3cccnc23)cc1OC	?	0%	.	7%	-13%
COc1cccc(C(=O)COC(=O)c2cccs2)c1	5%	?	.	?	0.48µM*
CN(CC(=O)O)Cc1nc2ccccc2[nH]1	-3%	1%	1%	?	21µM*
Nc1c(-c2ccccc2)cnn1-c1ccccc1	3.5µM*	3.2µM*	.	?	11µM*
COc1ccccc1NC(=O)C(=O)c1cn(CC(=O)N2CCCC2)c2ccccc12	?	?	.	13%	4.8µM*
CC1(C)Oc2ccc3ccc(=O)oc3c2/C(=C/NNC(N)=S)C1=O	-6%	-6%	.	-8%	4%
CCOC(=O)CSc1nnc(-c2ccc(OC)cc2OC)o1	2%	0%	7%	3%	9.5µM*
CSc1ccc(NC(=O)Nc2cc(C)ccn2)cc1	0.45µM*	0.5µM*	1.6µM*	?	0.3µM*
COc1ccc(OC)c(NC(=O)CCC(=O)Oc2ccc(C)cc2)c1	1%	2%	.	-4%	-1%
CCC1=C(OC(=O)N(CC)CC)N2C(=O)OC(=NCC3CC3)[C@]2(C)[C@H]2C1=CC[C@H]1C(=O)N(c3ccccc3)C(=O)[C@H]12	.	.	-1%	.	.
Cc1ccc(S(=O)(=O)NCC(c2ccccc2)N2CCN(c3ccc(F)cc3)CC2)cc1 (stereo not given)	-14%	4%	.	-1%	-1%
COc1ccc(Nc2cc(C)c3cc(NC(=O)COc4cccc(C)c4)ccc3n2)cc1	.	.	.	.	-2%
Cc1ccc(C(=O)Nc2ccc(Cl)cc2C)c(Cl)c1	3.2µM*	0.89µM*	10µM*	2.9µM*	1.7µM*
O=c1cccc2n1Cc1cc3ccccc3nc1-2	2.8µM*	3.2µM*	13µM*	21µM*	19µM*
S=c1nc(-c2ccc(Cl)cc2)[nH][nH]1	-6%	2%	.	1%	0%
Cc1ccc(-n2nc(C)c3c(C(=O)NCCc4ccc(S(N)(=O)=O)cc4)cc(C)nc32)cc1	.	.	.	.	6%
O=C(O)c1ccc(/C=N/NC(=O)c2ccc(F)cc2)cc1	1%	-6%	.	-2%	19µM*
CCCN(C(=O)C(C)Oc1cccc(Cl)c1)c1c(N)n(Cc2ccccc2)c(=O)[nH]c1=O (stereo not given)	9%	1%	.	-6%	3%
COc1ccc(C(=O)N2CCCCC2CCN2CCCCC2)cc1 (stereo not given)	.	.	2%	.	0%
C(/C=C\c1ccccc1)=Nc1ccc2c(c1)Cc1ccccc1-2	.	.	0%[9.22 µM]	.	.
O=C(Nc1nccs1)c1ccc2c(=O)n3c(nc2c1)CCCCC3	3.2µM*	2.8µM*	.	14%	11µM*
O=C1C(=O)N(C2CCNCC2)CCN1Cc1ccccc1	.	.	.	.	-5%
SMILES	Rab9 prom act	NPC1 promoter act	SMN2 splice up	ELG1 genotoxic	FLuc counter
COc1ccc(/C(C)=N/NC(=O)C(NC(=O)c2ccccc2)c2n[nH]c(=O)c3ccccc23)c(OC)c1 (stereo not given)	-1%	0%	.	9%	-4%
CC1(C)CC(=O)c2cnc(N3CCc4ccccc43)nc2C1	3.5µM*	2.8µM*	.	?	2.1µM*
COc1ccc(C(=O)Nc2nc(-c3ccccc3)c(C(C)=O)s2)c(OC)c1	?	25%	1%	?	0.85µM*
Cc1ccc(NC(=O)CN(C)C(=O)CNC(=O)c2sc3ccccc3c2Cl)cc1	25%	?	.	16µM*	2.7µM*
COCCn1c(C)cc(C(=O)COC(=O)c2ccc(NC(=O)CC#N)cc2)c1C	2.2µM*	2.8µM*	11µM*	?	11µM*
CCOC(=O)CCN(Cc1sccc1C)S(=O)(=O)c1ccc(F)cc1	-2%	0%	?	-6%	0%
O=C(CSc1ccccc1)Nc1nccs1	?	14%	17%	7%	-16%
CN(C)c1ccc(/C=C2\C(=N)N3N=C(CC(=O)N4CCCCC4)SC3=NC2=O)cc1	3%	3%	.	6%	13µM*
Cc1ccc(NC(=O)c2ccccc2)s1	0.63µM*	0.71µM*	2µM*	?	2.7µM*
Clc1ccc(Cl)c(OCc2cc(-c3ccccc3Cl)on2)c1	?	?	-3%	14%	11µM*
O=C(O)Cc1ccc2oc(-c3ccccn3)nc2c1	-5%[1.84 µM]	-8%	.	12%	?
O=C(O)Cn1nnc(-c2ccc(OCc3ccccc3Cl)cc2)n1	-3%	2%	.	5%	19µM*
O=C(N/N=C/c1cccnc1)c1ccccc1Cl	25%	24%	.	15%	11µM*
CCOC(=O)C1CCN(C(c2ccc(C)cc2)c2sc3nc(-c4ccco4)nn3c2O)CC1 (stereo not given)	.	.	.	.	-20%
COc1cccc(/C=C2\N=C3CCCCCN3C2=O)c1	2%	0%	0%	?	13µM*
Cc1ccc(NC(=O)COc2cccc(/C=C3\SC(=S)N(CCC(=O)O)C3=O)c2)cc1Cl	?	16%	.	10%	?
N#CC1=C(N)Oc2c(ccc3ccccc23)C1c1ccsc1 (stereo not given)	-23%	-5%	-29%	15µM*	?
CCn1nc(-c2ccccc2)c(-c2ccccc2)c(C(=O)Nc2nc(C)c(C(=O)N(C)C)s2)c1=O	.	.	3%	.	?
CCOc1ccccc1NC(=O)c1ccc2ccccc2c1	?	?	.	0%	21µM*
Cc1c(CCC(=O)O)c(=O)oc2cc(OCc3ccccc3Br)ccc12	-3%	-4%	.	-3%	?
COC(=O)c1cc(-c2ccc(Br)cc2)on1	1%	-1%	-2%	1%	8.5µM*
CN1C(=O)/C(=N\OC(=O)c2cccc3ccccc23)c2ccccc21	9%	2%	-11%	5%	11µM*
Cc1ccc2nc(-c3ccc(NC(=O)CN4C(=O)NC(C)(c5ccc(OC(F)F)cc5)C4=O)cc3)sc2c1 (stereo not given)	1.4µM*	2.5µM*	.	21µM*	5.4µM*
COc1ccc(-c2csc(NCc3ccco3)n2)cc1	0.56µM*	0.89µM*	13µM*	?	1.1µM*
COc1cccc(/C=N/Nc2ncccc2[N+](=O)[O-])c1OC	-5%	?	.	0.29µM*	0.3µM*
COc1ccc(NC(=O)c2nc(SCc3ccccc3F)ncc2Cl)cc1	.	.	0%	.	5%
Cc1c(CCC(=O)O)c(=O)oc2c(C)c(OCc3cc4c(cc3Cl)OCO4)ccc12	-4%	1%	.	1%	?

High-throughput results as filed in PubChem BioAssay.
